PubChem BioAssay (EPA / NIEHS)
Activity calls are given as the source filed them. Rule for the calls: active = hit-call score of the fitted dose curve at least 0.9, where 1 is the maximum; inactive = score below 0.9.

Tests used:
[1] = read-out: Fatty acid synthase (Homo sapiens) (UniProt P49327); assay: LTEA_HepaRG_FASN: Life Technologies and Expression Analysis (LTEA) Assay for Fatty Acid Synthase (FASN) using HepaRG (AID 2283448); details: mRNA level, 48 h; actives raise or lower the signal;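 for AC50: differentiated human HepaRG liver cells in serum-free induction medium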
How it was run: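 Differentiated HepaRG cells in serum-free induction medium exposed 48 h in duplicate to eight half-log concentrations, top 100 uM, 0.5% DMSO. FASN mRNA by qRT-PCR normalised to ACTB, GAPDH, POLR2A; bidirectional fit versus DMSO.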

[2] = read-out: Cyclin D2 (CCND2), CCND2 (gene 894); assay: LTEA_HepaRG_CCND2: Life Technologies and Expression Analysis (LTEA) Assay for Cyclin D2 (CCND2) using HepaRG (AID 2283449); details: mRNA level, 48 h; actives raise or lower the signal
How it was run: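 Read-out is CCND2 mRNA level measured by qRT-PCR in human HepaRG liver cells and normalised to three housekeeping genes. Chemicals were applied for 48 h at up to 100 uM, with gain or loss fitted relative to 0.5% DMSO.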

[3] = read-out: Cyclin Dependent Kinase Inhibitor 1A (CDKN1A), CDKN1A (gene 1026); assay: LTEA_HepaRG_CDKN1A: Life Technologies and Expression Analysis (LTEA) Assay for Cyclin Dependent Kinase Inhibitor 1A (CDKN1A) using HepaRG (AID 2283450); details: mRNA level, 48 h; actives raise or lower the signal
How it was run: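 Expression quantified by Fluidigm qRT-PCR with ACTB, GAPDH and POLR2A normalization, fitted bidirectionally against 0.5% DMSO. Cells: HepaRG, plated 48 h then treated 48 h in serum-free induction medium, top concentration 100 uM with half-log dilutions.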

[4] = read-out: Cyclin D1 (CCND1), CCND1 (gene 595); assay: LTEA_HepaRG_CCND1: Life Technologies and Expression Analysis (LTEA) Assay for Cyclin D1 (CCND1) using HepaRG (AID 2283451); details: mRNA level, 48 h; actives raise or lower the signal;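 for AC50: differentiated human HepaRG liver cells in serum-free induction medium; TaqMan qRT-PCR transcript level normalised to ACTB GAPDH and POLR2A housekeeping genes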
How it was run: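 Expression of CCND1 was quantified by qRT-PCR on Fluidigm arrays using ACTB, GAPDH and POLR2A as reference genes. HepaRG cultures, plated 48 h beforehand, were dosed for 48 h at up to 100 uM (half-log, 8 points) in 0.5% DMSO.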

[5] = read-out: catalase (CAT), CAT (gene 847); assay: LTEA_HepaRG_CAT: Life Technologies and Expression Analysis (LTEA) Assay for catalase (CAT) using HepaRG (AID 2283452); details: mRNA level, 48 h; actives raise or lower the signal
How it was run: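 Expression of CAT was quantified by TaqMan qRT-PCR with ACTB/GAPDH/POLR2A normalization after 48 h chemical exposure of HepaRG. Eight-point half-log series, top 100 uM, in 0.5% DMSO; gain or loss fitted against vehicle.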

[6] = read-out: flavin-containing dimethylaniline monooxygenases 3 (FMO3), FMO3 (gene 2328); assay: LTEA_HepaRG_FMO3: Life Technologies and Expression Analysis (LTEA) Assay for flavin-containing dimethylaniline monooxygenases 3 (FMO3) using HepaRG (AID 2283453); details: mRNA level, 48 h; actives raise or lower the signal;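 for AC50: differentiated human HepaRG liver cells in serum-free induction medium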
How it was run: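 Differentiated HepaRG cells in serum-free induction medium, exposed 48 h in duplicate to 8 half-log concentrations up to 100 uM in 0.5% DMSO. FMO3 mRNA by qRT-PCR, normalized to ACTB, GAPDH, POLR2A; bidirectional fit vs DMSO.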

[7] = read-out: Cytochrome P450 (CYP1A1), CYP1A1 (gene 1543); assay: LTEA_HepaRG_CYP1A1: Life Technologies and Expression Analysis (LTEA) Assay for Cytochrome P450 (CYP1A1) using HepaRG (AID 2283454); details: mRNA level, 48 h; actives raise or lower the signal
How it was run: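 CYP1A1 transcript levels measured by Fluidigm qRT-PCR against three housekeeping genes, 48 h after chemical dosing of human HepaRG cells (highest concentration 100 uM, half-log steps, 0.5% DMSO vehicle). Gain or loss of signal fitted relative to DMSO.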

[8] = read-out: CFLAR gene, CFLAR (gene 8837); assay: LTEA_HepaRG_CFLAR: Life Technologies and Expression Analysis (LTEA) Assay for CFLAR gene using HepaRG (AID 2283455); details: mRNA level, 48 h; actives raise or lower the signal
How it was run: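 HepaRG, 48 h exposure, 8-pt conc-response (100 uM top, half-log), 0.5% DMSO vehicle, duplicates. CFLAR expression by qRT-PCR; ACTB/GAPDH/POLR2A normalization; gain or loss fit vs DMSO baseline.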

[9] = read-out: Forkhead box O1 (FOXO1), FOXO1 (gene 2308); assay: LTEA_HepaRG_FOXO1: Life Technologies and Expression Analysis (LTEA) Assay for Forkhead box O1 (FOXO1) using HepaRG (AID 2283456); details: mRNA level, 48 h; actives raise or lower the signal
How it was run: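 Readout is FOXO1 transcript level by multiplexed qRT-PCR against three housekeeping genes, curve-fitted in both directions relative to 0.5% DMSO vehicle. Human HepaRG cultures received chemicals for 48 h, up to 100 uM in half-log steps.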

[10] = read-out: growth arrest and DNA damage 45 (GADD45A), GADD45A (gene 1647); assay: LTEA_HepaRG_GADD45A: Life Technologies and Expression Analysis (LTEA) Assay for growth arrest and DNA damage 45 (GADD45A) using HepaRG (AID 2283458); details: mRNA level, 48 h; actives raise or lower the signal
How it was run: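 Differentiated HepaRG cells exposed 48 h in serum-free induction medium to 8 concentrations, top 100 uM in half-log steps, 0.5% DMSO. GADD45A mRNA quantified by qRT-PCR, normalized to ACTB, GAPDH and POLR2A; bidirectional fit versus DMSO.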

[11] = read-out: Forkhead box O3 (FOXO3), FOXO3 (gene 2309); assay: LTEA_HepaRG_FOXO3: Life Technologies and Expression Analysis (LTEA) Assay for Forkhead box O3 (FOXO3) using HepaRG (AID 2283459); details: mRNA level, 48 h; actives raise or lower the signal
How it was run: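 HepaRG, 48 h post-dose; 8 conc., half-log from 100 uM, 0.5% DMSO, duplicates; serum-free induction medium. Readout: FOXO3 mRNA, TaqMan qRT-PCR, housekeeping-normalized. Bidirectional curve fit vs DMSO baseline.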

[12] = read-out: ABC Transporter (ABCB1), ABCB1 (gene 5243); assay: LTEA_HepaRG_ABCB1: Life Technologies and Expression Analysis (LTEA) Assay for ABC Transporter (ABCB1) using HepaRG (AID 2283460); details: mRNA level, 48 h; actives raise or lower the signal
How it was run: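 Expression of ABCB1 was quantified by qRT-PCR against three housekeeping genes after human HepaRG cultures received test chemicals for 48 hours. Concentrations spanned eight half-log steps topping at 100 uM in 0.5% DMSO; gain or loss of signal was fitted relative to vehicle.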

[13] = read-out: growth arrest and DNA damage 45 (GADD45B), GADD45B (gene 4616); assay: LTEA_HepaRG_GADD45B: Life Technologies and Expression Analysis (LTEA) Assay for growth arrest and DNA damage 45 (GADD45B) using HepaRG (AID 2283461); details: mRNA level, 48 h; actives raise or lower the signal
How it was run: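 Transcript level quantified by Fluidigm TaqMan qRT-PCR with three housekeeping genes for normalization, analyzed for up- or down-regulation against 0.5% DMSO. HepaRG cultures dosed 48 h at eight half-log concentrations up to 100 uM, duplicates.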

[14] = read-out: ABC Transporter (ABCC3), ABCC3 (gene 8714); assay: LTEA_HepaRG_ABCC3: Life Technologies and Expression Analysis (LTEA) Assay for ABC Transporter (ABCC3) using HepaRG (AID 2283462); details: mRNA level, 48 h; actives raise or lower the signal
How it was run: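 Transcript level by TaqMan qRT-PCR, normalised to three housekeeping genes, fitted in both directions relative to vehicle. Chemicals tested in duplicate at eight half-log concentrations up to 100 uM for 48 h on HepaRG cells (0.5% DMSO).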

[15] = read-out: ABC Transporter (ABCB11), ABCB11 (gene 8647); assay: LTEA_HepaRG_ABCB11: Life Technologies and Expression Analysis (LTEA) Assay for ABC Transporter (ABCB11) using HepaRG (AID 2283463); details: mRNA level, 48 h; actives raise or lower the signal
How it was run: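 ABCB11 transcript levels are read by Fluidigm TaqMan qRT-PCR after 48 h chemical treatment of human HepaRG cells. Concentrations span 100 uM downward in half-log steps with 0.5% DMSO; gain or loss is fitted against DMSO controls.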

[16] = read-out: ABC Transporter (ABCC2), ABCC2 (gene 1244); assay: LTEA_HepaRG_ABCC2: Life Technologies and Expression Analysis (LTEA) Assay for ABC Transporter (ABCC2) using HepaRG (AID 2283464); details: mRNA level, 48 h; actives raise or lower the signal
How it was run: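 Endpoint is ABCC2 transcript level from qRT-PCR, normalized to three housekeeping genes and fitted bidirectionally relative to DMSO. Human HepaRG cells received test chemical for 48 h at up to 100 uM (8 points, half-log steps, 0.5% DMSO), duplicate wells.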

[17] = read-out: Broad substrate specificity ATP-binding cassette transporter ABCG2 (Homo sapiens) (UniProt Q9UNQ0); assay: LTEA_HepaRG_ABCG2: Life Technologies and Expression Analysis (LTEA) Assay for ABC Transporter (ABCG2) using HepaRG (AID 2283465); details: mRNA level, 48 h; actives raise or lower the signal
How it was run: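 Read-out is ABCG2 mRNA induction or loss quantified by qRT-PCR after 48 h chemical treatment of human HepaRG cells, normalized to three housekeeping genes. Concentrations reached 100 uM top in half-log steps; fitting was bidirectional against 0.5% DMSO.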

[18] = read-out: ATP-citrate lyase (ACLY), ACLY (gene 47); assay: LTEA_HepaRG_ACLY: Life Technologies and Expression Analysis (LTEA) Assay for ATP-citrate lyase (ACLY) using HepaRG (AID 2283466); details: mRNA level, 48 h; actives raise or lower the signal
How it was run: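 HepaRG, 48 h exposure, 8-pt half-log dilutions (top 100 uM), 0.5% DMSO. Readout: ACLY mRNA, TaqMan qRT-PCR, housekeeping-normalized (ACTB/GAPDH/POLR2A). Bidirectional curve fit vs DMSO.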

[19] = CEETOX_H295R_TESTO: CeeTox H295R High-throughput Steroidogenesis Assay for Testosterone (TESTO) (AID 2283457); details: actives raise or lower the signal;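 note: cells exposed to chemicals for 48 h before medium collection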
How it was run: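 Testosterone secreted into the medium over 48 h by H295R cells (maximum passage 10) was quantified by LC-MS/MS after MTBE extraction. Fitted in both directions against DMSO, with concentrations diluted until MTT viability was ≥70%.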

[20] = read-out: Peroxisomal acyl-coenzyme A oxidase 1 (ACOX1) gene, ACOX1 (gene 51); assay: LTEA_HepaRG_ACOX1: Life Technologies and Expression Analysis (LTEA) Assay for Peroxisomal acyl-coenzyme A oxidase 1 (ACOX1) gene using HepaRG (AID 2283467); details: mRNA level, 48 h; actives raise or lower the signal
How it was run: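 Measured by qRT-PCR against three housekeeping genes: ACOX1 transcript change in human HepaRG cells after 48 h dosing. Concentrations ran up to 100 uM in half-log steps. Curves were fitted bidirectionally relative to 0.5% DMSO.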

Measured: AC50

Chain of Broad substrate specificity ATP-binding cassette transporter ABCG2 (Homo sapiens) (Q9UNQ0 whole entry, looked up): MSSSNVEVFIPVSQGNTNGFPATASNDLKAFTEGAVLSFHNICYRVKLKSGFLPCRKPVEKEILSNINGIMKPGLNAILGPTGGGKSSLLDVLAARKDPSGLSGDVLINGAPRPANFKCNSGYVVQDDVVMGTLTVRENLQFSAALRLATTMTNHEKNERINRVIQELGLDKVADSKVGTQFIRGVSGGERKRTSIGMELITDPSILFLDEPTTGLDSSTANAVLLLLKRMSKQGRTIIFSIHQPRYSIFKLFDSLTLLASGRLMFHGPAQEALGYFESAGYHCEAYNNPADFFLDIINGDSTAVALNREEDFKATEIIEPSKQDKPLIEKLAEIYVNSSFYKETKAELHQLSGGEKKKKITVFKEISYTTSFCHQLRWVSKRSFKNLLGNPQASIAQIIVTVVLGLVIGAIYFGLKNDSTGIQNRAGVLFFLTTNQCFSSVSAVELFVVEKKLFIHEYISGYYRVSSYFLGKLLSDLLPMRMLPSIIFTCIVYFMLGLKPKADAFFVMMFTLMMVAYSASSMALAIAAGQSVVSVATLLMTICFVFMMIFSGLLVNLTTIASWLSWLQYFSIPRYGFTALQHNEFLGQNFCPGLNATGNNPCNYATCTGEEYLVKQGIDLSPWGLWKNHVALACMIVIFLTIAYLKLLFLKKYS
Chain of Fatty acid synthase (Homo sapiens) (P49327 whole entry, looked up): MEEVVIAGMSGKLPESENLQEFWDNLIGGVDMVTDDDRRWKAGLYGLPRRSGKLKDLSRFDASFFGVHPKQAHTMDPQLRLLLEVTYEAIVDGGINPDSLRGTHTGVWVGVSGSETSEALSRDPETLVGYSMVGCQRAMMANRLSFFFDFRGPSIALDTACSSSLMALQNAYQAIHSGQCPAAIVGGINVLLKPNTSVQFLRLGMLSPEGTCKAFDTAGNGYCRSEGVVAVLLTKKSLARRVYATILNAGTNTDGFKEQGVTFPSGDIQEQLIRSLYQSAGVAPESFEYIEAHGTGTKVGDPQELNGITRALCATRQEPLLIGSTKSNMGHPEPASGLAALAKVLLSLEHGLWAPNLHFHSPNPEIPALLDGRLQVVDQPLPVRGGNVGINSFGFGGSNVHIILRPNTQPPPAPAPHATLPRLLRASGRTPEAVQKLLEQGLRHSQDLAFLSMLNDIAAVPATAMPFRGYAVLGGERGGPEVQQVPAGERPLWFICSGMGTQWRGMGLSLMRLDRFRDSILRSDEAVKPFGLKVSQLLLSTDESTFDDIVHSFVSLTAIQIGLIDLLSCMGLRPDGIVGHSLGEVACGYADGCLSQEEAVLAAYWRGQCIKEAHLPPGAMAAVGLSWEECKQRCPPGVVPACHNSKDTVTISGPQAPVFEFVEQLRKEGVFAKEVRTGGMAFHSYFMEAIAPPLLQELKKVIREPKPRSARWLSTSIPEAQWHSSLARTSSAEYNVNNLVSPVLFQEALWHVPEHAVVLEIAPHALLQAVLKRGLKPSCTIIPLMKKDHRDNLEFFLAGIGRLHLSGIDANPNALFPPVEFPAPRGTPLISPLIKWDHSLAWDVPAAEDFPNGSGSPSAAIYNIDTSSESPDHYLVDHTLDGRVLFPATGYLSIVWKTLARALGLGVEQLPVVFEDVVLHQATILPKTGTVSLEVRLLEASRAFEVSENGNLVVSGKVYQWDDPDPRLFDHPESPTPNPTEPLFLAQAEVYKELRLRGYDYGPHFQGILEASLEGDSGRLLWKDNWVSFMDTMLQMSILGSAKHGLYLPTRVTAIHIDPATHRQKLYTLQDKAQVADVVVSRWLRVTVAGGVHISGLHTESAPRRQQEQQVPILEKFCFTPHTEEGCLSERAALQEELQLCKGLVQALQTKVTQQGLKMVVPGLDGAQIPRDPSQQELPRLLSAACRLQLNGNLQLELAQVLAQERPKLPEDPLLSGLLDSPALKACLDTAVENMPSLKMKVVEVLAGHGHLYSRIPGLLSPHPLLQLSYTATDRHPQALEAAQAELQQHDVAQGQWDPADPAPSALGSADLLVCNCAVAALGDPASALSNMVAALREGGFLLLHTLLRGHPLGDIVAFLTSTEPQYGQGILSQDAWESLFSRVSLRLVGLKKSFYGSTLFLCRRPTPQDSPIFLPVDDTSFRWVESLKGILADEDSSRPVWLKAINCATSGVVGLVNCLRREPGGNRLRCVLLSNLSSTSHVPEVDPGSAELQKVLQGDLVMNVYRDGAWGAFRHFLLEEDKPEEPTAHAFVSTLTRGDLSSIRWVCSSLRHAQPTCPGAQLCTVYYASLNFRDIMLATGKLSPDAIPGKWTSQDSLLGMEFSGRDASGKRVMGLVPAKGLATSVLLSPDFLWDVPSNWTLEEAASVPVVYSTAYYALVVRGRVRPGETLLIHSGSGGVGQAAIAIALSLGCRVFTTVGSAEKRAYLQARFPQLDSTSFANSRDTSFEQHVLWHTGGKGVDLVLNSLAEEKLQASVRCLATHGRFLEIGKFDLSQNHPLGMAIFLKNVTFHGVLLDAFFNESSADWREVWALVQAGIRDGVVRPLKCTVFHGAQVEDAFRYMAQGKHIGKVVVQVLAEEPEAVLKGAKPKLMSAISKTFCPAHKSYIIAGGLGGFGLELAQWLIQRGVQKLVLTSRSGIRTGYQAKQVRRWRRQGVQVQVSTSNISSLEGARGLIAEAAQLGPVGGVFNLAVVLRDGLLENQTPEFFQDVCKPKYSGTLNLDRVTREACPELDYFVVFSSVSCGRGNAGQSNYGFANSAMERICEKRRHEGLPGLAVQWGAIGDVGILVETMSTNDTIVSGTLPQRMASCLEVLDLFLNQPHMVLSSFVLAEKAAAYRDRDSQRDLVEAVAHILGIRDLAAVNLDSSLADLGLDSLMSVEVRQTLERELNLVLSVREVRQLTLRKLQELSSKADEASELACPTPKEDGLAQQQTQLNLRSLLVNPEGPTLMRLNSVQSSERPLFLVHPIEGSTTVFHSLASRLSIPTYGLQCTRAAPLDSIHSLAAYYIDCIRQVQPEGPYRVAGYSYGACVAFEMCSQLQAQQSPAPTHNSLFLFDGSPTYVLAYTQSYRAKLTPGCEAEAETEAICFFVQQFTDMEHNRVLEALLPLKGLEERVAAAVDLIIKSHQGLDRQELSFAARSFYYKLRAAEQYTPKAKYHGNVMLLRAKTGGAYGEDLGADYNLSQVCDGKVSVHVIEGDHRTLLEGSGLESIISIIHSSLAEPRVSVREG

OC1CCC(C2CCCCC2)CC1 (stereo not drawn)
not listed: [19] | [20]
inactive: all other assays above

c1ccc2c(c1)ccc1ccccc12
active: [7] 50 µM | [19] 56.2 µM | [17] 9.4 µM
not listed: [16] | [20]
inactive: all other assays above

Cc1oc(-c2ccccc2)nc1CCOc1ccc(C[C@H](Nc2ccccc2C(=O)c2ccccc2)C(=O)O)cc1
inactive: [2] | [3] | [9]
active: [1] 31.9 µM | [4] 23.6 µM | [5] 29.4 µM | [6] 26.4 µM | [7] 11.4 µM | [8] 30 µM | [10] 12.4 µM | [11] 64.6 µM | [12] 26.5 µM | [13] 58.4 µM | [14] 32.5 µM | [15] 23.6 µM | [17] 27.7 µM | [18] 22.6 µM

CC(C)(C)c1ccc(O)c(C(C)(C)C)c1
active: [2] 0.00316 µM
not listed: [19] | [20]
inactive: all other assays above

CC#C[C@]1(O)CC[C@H]2[C@@H]3CCC4=CC(=O)CCC4=C3[C@@H](c3ccc(N(C)C)cc3)C[C@@]21C
inactive: [2] | [8] | [14]
active: [1] 4.54 µM | [3] 39.2 µM | [4] 86.2 µM | [5] 34.2 µM | [6] 33.4 µM | [7] 50 µM | [9] 3.33 µM | [10] 72.6 µM | [11] 91.2 µM | [12] 26.9 µM | [13] 12 µM | [15] 24.7 µM | [16] 2.42 µM | [17] 29.8 µM | [18] 79.1 µM

CC(O)CO (stereo not drawn)
not listed: [19] | [20]
inactive: all other assays above

COc1ccc([N+](=O)[O-])cc1N
active: [7] 50 µM
not listed: [16] | [19]
inactive: all other assays above

CCCCCCCCCCCCCCCS(=O)(=O)Oc1ccccc1
active: [7] 11.4 µM | [12] 13.3 µM
not listed: [16] | [19]
inactive: all other assays above

C=C(C)C(=O)OCCC(F)(F)C(F)(F)C(F)(F)C(F)(F)C(F)(F)C(F)(F)F
active: [7] 10.2 µM
not listed: [16] | [19]
inactive: all other assays above

OC1CCCCC1
not listed: [2] | [16] | [19]
inactive: all other assays above

Oc1cc2ccccc2c2ccccc12
active: [7] 30.7 µM | [15] 38.9 µM
not listed: [2] | [19] | [20]
inactive: all other assays above

CCCCCCCC(=O)O
active: [12] 12.4 µM | [18] 12.4 µM | [20] 12.5 µM
not listed: [16] | [19]
inactive: all other assays above
